# High-throughput results: PubChem BioAssay, National Center for Advancing Translational Sciences (NCATS)
# ATXN2 expr inh: ATXN2 expression inhibition. HEK-293 ATXN2-luciferase reporter, luminescence, 24 h. Potency, µM (highest dose often 57 µM), without a hit: top-dose activity change, negative = inhibition, actives largely listed as inhibitors. hit rate 0.72% among 360,000. AID 1745845; further: potency means the concentration at half of the fitted maximal effect; on the % scale 0 is the no-effect control and ±100 the full control effect; nearly all actives have a fitted effect of over 55% in size
#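 ATXN2-luciferase reporter cells (luciferase flanked by upstream and downstream ATXN2 gene portions) were treated 24 h at 37 °C with compounds at up to 57 uM. SteadyGlo luminescence gave expression; GF-AFC fluorescence gave viability.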
# S2 tox: cell viability loss in ATXN counter-screen | S2 cells (HEK-293 line with an ATXN2-luciferase reporter) viability, CellTiter-Fluor protease fluorescence, 24 h | Potency, µM (highest dose often 56.7 µM), actives largely listed as cytotoxic | hit rate 0.49% among 400,000; further: potency means the concentration at half of the fitted maximal effect; nearly all actives have a fitted effect of over 40% in size
# TGFb SMAD3 inh: inhibitors of TGF-b signaling; HepG2 CAGA-GFP TGF-b/SMAD3 reporter, GFP fluorescence, 18 h; TGF-beta stimulated, 500 pg/mL final; Potency, µM (titrated, usually from 46.1 µM), without a hit: at the top dose activity, negative = inhibition, usual class: inhibitors; hit rate 1.2% among 410,000; AID 588855; further: potency means the concentration at half of the fitted maximal effect; on the % scale 0 is the no-effect control and ±100 the full control effect; nearly all actives have a fitted effect of over 65% in size
#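 Cell-based qHTS in HEPG2 carrying a CAGA-GFP Smad reporter; compounds added before 500 pg/mL final TGF-beta, 18 h incubation at 37 degrees C, GFP fluorescence quantified per cell by imaging cytometry.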
# HepG2 viability: counter-screen for TGF-b inhibitors: cytotoxicity in HepG2 cells; hit rate 0.76% among 410,000; Potency, µM (doses to about 46.1 µM), inactives show at the top dose activity change, negative = cytotoxicity, hits mostly cytotoxic; HepG2 CAGA-GFP viability, ATP luminescence, 18 h; further: potency means the concentration at half of the fitted maximal effect
#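 CellTiter-Glo luminescence gave cytotoxicity after 18 hours at 37 degrees C. The cells were HepG2 CAGA-GFP in 1% FBS DMEM, stimulated with 500 pg/mL TGF-beta after compound addition. %Activity was normalised to no-cell wells (complete cell-killing) and DMSO (no toxicity), and curves were fitted and classified.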
# IL1B secr inh: inhibitors of inflammasome signaling (IL-1 beta secretion). THP-1 LPS/ATP IL-1B secretion, AlphaLISA, 16 h; hits give low values. activity change, % at 57.5 µM. hit rate 4.7% among 360,000; in the data active means activity change below about -50%; inconclusive means mostly about -30% to -49%; further: on the % scale 0 is the no-effect control and ±100 the full control effect
#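 THP-1 cells pretreated 1 hr with compounds (up to 57.5 uM final), then stimulated with LPS (250 ng/mL final) plus ATP (1.25 mM final); secreted IL-1B measured by AlphaLISA after 16 hr, decreased signal indicating inhibition.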
# An asterisk follows results filed as active; i = inactive; ? = inconclusive; . = no result given; [ ] = another dose, or the depositor's remark. An excerpt weighted towards active compounds, which were near 5.7% of everything screened. Unless noted, the call rests on the fitted dose curve; in most records, active means well fitted curve in the direction sought with a large enough effect; inconclusive means small, poorly fitted or top-dose-only effect, or another doubt; inactive means no such curve, though single readings can be large; an effect the other way counts as inactive or inconclusive.
SMILES,ATXN2 expr inh,S2 tox,TGFb SMAD3 inh,HepG2 viability,IL1B secr inh
COc1ccc(/C=C/C(=O)c2ccc3c(c2)OCO3)c(OC)c1,.,?,-17.1%,-38.0%,?
Cc1ccc(S(=O)(=O)N2CCCN(C(=O)c3cc4ccccc4[nH]3)CC2)cc1,54.7%,i,?,-21.8%,-61.4*
Cc1cc(C)nc(SCC(=O)NC2=NN=C(c3ccc(Br)cc3)CS2)n1,?,31.6µM*,-1.6%,-15.0%,-82.9*
CCOc1ccc(C(=O)N2CCC(c3nc4ccccc4o3)CC2)cc1,.,.,-0.2%,-18.7%,.
OC(CNCCc1ccc(Cl)cc1)COc1ccc2ccccc2c1 (stereo not drawn),-0.7%,i,?,-102.0%,-106.0*
COc1ccccc1C1CN(Cc2c(C)nn(C)c2Cl)Cc2ccccc2O1 (stereo not drawn),.,i,.,.,.
Cc1ccc(-n2nnnc2CNC(=O)C(C)(C)C)cc1C,.,.,7.3%,0.1%,.
CCc1ccc(Cn2c(CNS(=O)(=O)c3ccc(Cl)s3)nc3cccnc32)cc1,.,.,?,-26.1%,.
COC(=O)C(NC(=O)c1ccccc1)c1ccccc1 (stereo not drawn),12.0%,i,-1.0%,9.4%,16.9
CC(C)(C)N1C(=O)c2ccc(C(=O)Nc3ccc(O)cc3)cc2C1=O,-17.3%,?,-0.4%,-14.6%,?
CN(c1ccc(O)cc1)c1nc(O)c(C2=c3ccccc3=NC2=O)s1,.,28.2µM*,?,-24.3%,-26.9
CCOC(=O)CCC(=O)O[C@H]1[C@H](O[C@@H]2[C@@H](C)[C@H](O[C@H]3C[C@@](C)(OC)[C@@H](O)[C@H](C)O3)[C@@H](C)C(=O)O[C@H](CC)[C@@](C)(O)[C@H](O)[C@@H](C)C(=O)[C@H](C)C[C@@]2(C)O)O[C@H](C)C[C@@H]1N(C)C,2.8%,i,7.4%,3.0%,-9.1
CC(=O)[C@@]1(O)CC[C@H]2[C@@H]3C[C@H](C)C4=CC(=O)C=C[C@]4(C)[C@@]3(F)[C@@H](O)C[C@@]21C,14.3%,?,20.6%,-11.5%,-79.2*
COc1cc(CNC(C)c2ccccc2)cc(Br)c1OCc1ccc(F)cc1 (stereo not drawn),?,.,?,22.4µM*,-94.2*
CCCC(NC(=O)CCl)c1ccccc1 (stereo not drawn),0.1%,?,?,-25.5%,-92.5*
COc1ccc(Br)cc1CNC(=O)Cn1nc(C)n2c(cc3cc(F)ccc32)c1=O,6.1%,i,-0.9%,-0.2%,.
Cc1ccc(CNc2nc(C)cs2)cc1,-27.2%,i,-1.0%,-0.8%,-58.0*
COc1ccc(Sc2nc(-c3ccccn3)ncc2OC)cc1,22.4µM*,?,-3.0%,-13.7%,25.5
COc1ccc2nc3sc(C(=O)N4CCN(C)CC4)cc3cc2c1,7.9%,i,-4.4%,8.91µM*,-3.9
CSc1cccc(NC(=O)c2ccc3c(c2)CCCN3S(C)(=O)=O)c1,?,?,0.3%,-29.2%,.
CCS(=O)(=O)c1ncc(Cl)c(C(=O)NCc2ccc(OC)cc2)n1,.,.,3.16µM*,5.62µM*,.
NC(=O)c1cc[n+](CC2=C(C(=O)[O-])N3C(=O)[C@@H](NC(=O)Cc4cccs4)[C@H]3SC2)cc1,1.6%,i,.,.,.
COc1ccc(-c2cc(C(=O)N3CC4(C)CC3CC(C)(C)C4)no2)cc1 (stereo not drawn),-4.7%,i,5.8%,0.6%,-53.4*
CCN1CCN(Cc2ccc(NC(=O)c3ccc(C)c(NC(=O)c4nccn4C)c3)cc2C(F)(F)F)CC1,-7.5%,i,?,-22.7%,-58.5*
Cc1cccc(N=C2NN=C(c3ccc4c(c3)OCCO4)CS2)c1,15.3%,i,-1.4%,-25.1%,-3.1
SMILES,ATXN2 expr inh,S2 tox,TGFb SMAD3 inh,HepG2 viability,IL1B secr inh
O=C(Nc1ccc(N2CCN(C(=O)c3cccs3)CC2)cc1)c1ccccc1F,-24.0%,i,-14.1%,6.3%,-61.9*
COc1ccc2nc(SCC(=O)NCc3ccccc3)[nH]c2c1,4.5%,i,-0.1%,-8.7%,36.1
COc1ccc(Nc2cc(C)c3ccc(O)cc3n2)cc1,.,?,?,-40.6%,-50.2*
O=C(NCC(c1cccs1)S(=O)(=O)c1cccs1)c1ccccc1 (stereo not drawn),.,.,0.8%,0.8%,.
Cc1ccc(S(=O)(=O)N(CC(O)Cn2c3ccccc3c3ccccc32)c2cccc(C(N)=O)c2)cc1 (stereo not drawn),?,?,10µM*,11.2µM*,.
CCCc1sc(N/N=C/c2ccccn2)nc1-c1ccc(Br)cc1,2.82µM*,.,?,-17.2%,71.5
CC(C)C[C@H](NC(=O)c1nc[nH]c1C(=O)NCc1ccccc1)C(=O)OC(C)(C)C,?,?,11.2µM*,-80.4%,4.1
CCOC(=O)c1c(NC(=O)CNC2CCCCC2)sc(C)c1C,-14.5%,i,-26.8%,-16.0%,-69.1*
O=C(CN1c2ccccc2Sc2ccccc21)NNC(=O)Nc1cccc(Cl)c1,-25.7%,?,?,-52.8%,-88.3*
CCc1ccc(NC(=S)N(Cc2ccccc2)Cc2ccccn2)cc1,-4.2%[11.3 µM],i,?,-25.1%,-60.1*
O=C(Nc1nc(-c2ccc(Cl)cc2Cl)cs1)C1CCCO1 (stereo not drawn),7.0%,i,-2.7%,-23.1%,?
CSc1ccccc1C(=O)N1CCc2ccc(NC(=O)c3ccccn3)cc2C1,.,?,-10.2%,10µM*,16.9
CCC(=O)c1cc(F)c(N2CCN(S(=O)(=O)c3ccccc3)CC2)cc1C,-16.4%,i,-15.8%,-32.0%,?
CNS(=O)(=O)c1cccc(C(=O)OCC(=O)NC(C)CCc2ccccc2)c1 (stereo not drawn),.,i,13.6%,-3.1%,15.4
CN(C)/N=C/c1ccc(Sc2ccc([N+](=O)[O-])cc2[N+](=O)[O-])o1,-5.9%,i,-11.9%,0.6%,-27.0
FC(F)(F)c1nc(-c2cccs2)ncc1-c1nnnn1-c1ccc(Cl)cc1,22.4µM*,?,-9.9%,-27.9%,-26.8
CCN1CCOC(CC(=O)Nc2ccc([N+](=O)[O-])cc2)C1=O (stereo not drawn),22.8%,i,0.0%,20µM*,-2.3
Cc1ccc(NS(=O)(=O)c2cccc(C(=O)NCCc3c[nH]c4ccccc34)c2)c(C)c1,?,i,?,-18.9%,-78.0*
BrC(=C\c1ccccc1)/C=N/Nc1nc(N2CCOCC2)nc(N2CCOCC2)n1,.,i,0.2%,-12.6%,-128.5*
CC(=O)c1ccc(NC(=O)CCCN2C(=O)/C(=C/C(C)=C/c3ccccc3)SC2=S)cc1,11.5%,.,-25.0%,6.8%,-65.7*
